Drawing on PubChem BioAssay (Tox21), this text covers Potency and outcome for six compounds.

The nature of assay [1]: qHTS assay to identify aromatase inhibitors - cell viability counter screen (AID 743084).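 Also: cells stimulated with testosterone during compound exposure; nearly all actives have a fitted effect of over 55% in size.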 Also: potency is read from the fitted curve at half-maximal effect.
The target of assay [2] is Aryl hydrocarbon receptor (Homo sapiens) (UniProt P35869). The assay can be described thus: qHTS assay to identify small molecule that activate the aryl hydrocarbon receptor (AhR) signaling pathway (AID 743085). Also: nearly all actives have a fitted effect of over 15% in size. Also: potency is read from the fitted curve at half-maximal effect.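 As to activation: HG2L7.5c1 human HepG2 liver cells with stably integrated DRE-driven firefly reporter; series mostly up to about 70 µM.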 The gist of the method:
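Luminescence (ONE-Glo) from a dioxin-responsive-element luciferase reporter in HG2L7.5c1 HepG2 cells after 24 hr compound exposure at 37C; viability measured by CellTiter-Fluor fluorescence beforehand.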
For orientation: qHTS replaces the single test concentration by a dilution series.

The nature of assay [3]: qHTS assay to identify small molecule that activate the aryl hydrocarbon receptor (AhR) signaling pathway - cell viability counter screen (AID 743086).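 Also: HepG2 liver cells carrying the AhR DRE luciferase reporter; series mostly up to about 70 µM; nearly all actives have a fitted effect of over 45% in size.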 The gist of the method:
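HepG2-AhR-luc (HG2L7.5c1) cells, 4000/well, treated 24 h at 37 C with compound; viability measured as CellTiter-Fluor fluorescence after 30 min in the same wells as the luciferase read.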

Assay [4] deals with Peroxisome proliferator-activated receptor gamma (Homo sapiens) (UniProt P37231). Nature of the assay: qHTS assay to identify small molecule antagonists of the peroxisome proliferator-activated receptor gamma (PPARg) signaling pathway (AID 743191; calls by dose curve; also: nearly all actives have a fitted effect of over 30% in size; also: potency is read from the fitted curve at half-maximal effect). The gist of the method:
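GeneBLAzer PPARg UAS-bla HEK293H cells, 5 h post-plating, exposed to compounds 17 h at 37C. LiveBLAzer B/G FRET substrate added for 1 h at room temperature; beta-lactamase reporter read by fluorescence intensity.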

Assay [5] can be described thus: qHTS assay to identify small molecule antagonists of the peroxisome proliferator-activated receptor gamma (PPARg) signaling pathway - cell viability counter screen (AID 743194). Also: nearly all actives have a fitted effect of over 55% in size. Also: potency is read from the fitted curve at half-maximal effect. Particulars: Potency: co-treated with 50 nM rosiglitazone unless noted. The gist of the method:
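Cytotoxicity counter screen in PPARg-bla HEK293H cells, same wells as reporter assay. Compounds plus 50 nM rosiglitazone (final) for 17 h at 37 C, then viability read by CellTiter-Glo luminescence.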

Assay [6] in a line: qHTS assay for small molecule agonists of the antioxidant response element (ARE) signaling pathway (AID 743202; active = well fitted activation curve with a large enough effect in the signal ratio in the repeat runs, not every such curve was filed as active; the % refers to the signal ratio; also: potency is read from the fitted curve at half-maximal effect). The gist of the method:
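HepG2 ARE-bla reporter line, 2,000 cells/well; 5 h preincubation 37 C/5% CO2; compound (DMSO) 16 h 37 C; B/G FRET substrate 2 h RT; fluorescence intensity.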

A short description of assay [7]: qHTS assay for small molecule agonists of the antioxidant response element (ARE) signaling pathway - cell viability counter screen (AID 743203; calls by dose curve; also: nearly all actives have a fitted effect of over 55% in size; also: potency is read from the fitted curve at half-maximal effect). The gist of the method:
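Viability counter screen: stably transfected ARE-bla HepG2 line, 16 hrs compound exposure at 37C/5% CO2, ATP-based CellTiter-Glo luminescence measured in the reporter wells.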

Assay [8] is described as follows: qHTS assay for small molecule activators of the heat shock response signaling pathway - cell viability counter screen (AID 743209). Also: nearly all actives have a fitted effect of over 50% in size. Also: potency is read from the fitted curve at half-maximal effect. The gist of the method: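 Viability of HSE-bla HeLa cells is measured with CellTiter-Glo in the wells already used for the reporter read. Compound exposure lasts 5 h at 37 C, and luminescence is read after 30 min at room temperature.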

A short description of assay [9]: qHTS assay for small molecule activators of the heat shock response signaling pathway (AID 743210; active = well fitted activation curve with a large enough effect in the signal ratio in the repeat runs, with a control signal flat, not every such curve was filed as active; the % refers to the signal ratio;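 also: HeLa cells with beta-lactamase reporter driven by heat shock elements; series mostly up to about 63 µM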). The gist of the method:
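Beta-lactamase reporter read-out: FRET substrate fluorescence after 2.5 h at RT, following 5 h compound treatment at 37 C of HeLa cells carrying HSE-driven bla reporter; quantitative HTS format.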

Assay [10] in a line: qHTS assay to identify small molecule agonists of the peroxisome proliferator-activated receptor delta (PPARd) signaling pathway - cell viability counter screen (AID 743211). Also: nearly all actives have a fitted effect of over 55% in size. Also: potency is read from the fitted curve at half-maximal effect. In short, it runs like this:
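Viability was measured as CellTiter-Glo luminescence (30 min, room temperature) in the same wells as the beta-lactamase readout. GeneBLAzer PPARd UAS-bla HEK293H cells received compound after 5 h plating and were incubated 17 h at 37 C.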

Assay [11] concerns the target Peroxisome proliferator-activated receptor delta (Homo sapiens) (UniProt Q03181). Nature of the assay: qHTS assay to identify small molecule agonists of the peroxisome proliferator-activated receptor delta (PPARd) signaling pathway (AID 743212; calls by dose curve). In short, it runs like this: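 Read-out: beta-lactamase FRET fluorescence after 2 h room-temperature incubation with LiveBLAzer B/G substrate. Cells were HEK293H carrying a UAS-bla reporter for PPARd, treated at 37 C with DMSO-dissolved compounds.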

Assay [12] can be described thus: qHTS assay to identify small molecule antagonists of the peroxisome proliferator-activated receptor delta (PPARd) signaling pathway - cell viability counter screen (AID 743213). Also: nearly all actives have a fitted effect of over 50% in size. Also: potency is read from the fitted curve at half-maximal effect. The gist of the method: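 In this counter screen, HEK293H cells carrying a UAS-beta-lactamase reporter are co-treated with test compounds and 300 nM L165041 (final) for 17 h at 37 C; cell viability is quantified by CellTiter-Glo luminescence.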

Assay [13] deals with Peroxisome proliferator-activated receptor delta (Homo sapiens) (UniProt Q03181). Nature of the assay: qHTS assay to identify small molecule antagonists of the peroxisome proliferator-activated receptor delta (PPARd) signaling pathway (AID 743215; active = well fitted inhibition curve with a large enough effect in the signal ratio in the repeat runs, not every such curve was filed as active; the % refers to the signal ratio;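 also: cells stimulated with agonist L165041 at 300 nM final during compound exposure; series mostly up to about 62 µM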). In short, it runs like this: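 Plated HEK293H PPARd-bla cells rested 5 h at 37 C and 5% CO2. Compound, then agonist L165041 at 300 nM final, was added; 17 h at 37 C followed. Substrate loading, 2 h room temperature, fluorescence measured.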
Peroxisome proliferator-activated receptor delta (Homo sapiens), sequence (Q03181 whole entry, looked up): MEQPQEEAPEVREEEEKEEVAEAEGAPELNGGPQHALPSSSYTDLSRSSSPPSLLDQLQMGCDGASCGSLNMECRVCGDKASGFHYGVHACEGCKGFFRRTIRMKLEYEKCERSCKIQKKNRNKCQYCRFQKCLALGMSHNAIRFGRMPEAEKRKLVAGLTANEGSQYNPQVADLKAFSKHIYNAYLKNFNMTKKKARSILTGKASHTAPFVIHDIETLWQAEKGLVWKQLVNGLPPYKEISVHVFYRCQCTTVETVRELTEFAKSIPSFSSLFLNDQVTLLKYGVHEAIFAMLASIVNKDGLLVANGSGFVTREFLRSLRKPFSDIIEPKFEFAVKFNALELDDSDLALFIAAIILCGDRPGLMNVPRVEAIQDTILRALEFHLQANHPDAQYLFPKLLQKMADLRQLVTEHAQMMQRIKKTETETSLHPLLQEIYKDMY

Assay [14] in a line: qHTS assay to identify small molecule agonists of the farnesoid-X-receptor (FXR) signaling pathway - cell viability counter screen (AID 743218). Also: nearly all actives have a fitted effect of over 45% in size. Also: potency is read from the fitted curve at half-maximal effect. In short, it runs like this: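 Viability of FXR-bla HEK 293T cells is measured by ATP-based CellTiter-Glo luminescence following 16 h compound treatment at 37 C and a prior 2 h room-temperature beta-lactamase substrate step.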
Assay [15] deals with Bile acid receptor (Homo sapiens) (UniProt Q96RI1). Nature of the assay: qHTS assay to identify small molecule agonists of the farnesoid-X-receptor (FXR) signaling pathway (AID 743220; active = well fitted activation curve with a large enough effect in the signal ratio in the repeat runs, not every such curve was filed as active; the % refers to the signal ratio). The gist of the method:
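FXR-UAS-bla HEK 293T cells carrying a UAS-driven beta-lactamase reporter were plated for 5 h at 37C/5% CO2, then exposed to DMSO-dissolved Tox21 10K compounds for 16 h at 37C. A LiveBLAzer B/G FRET substrate was loaded for 2 h at room temperature before fluorescence reading.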

A short description of assay [16]: qHTS assay to identify small molecule antagonists of the farnesoid-X-receptor (FXR) signaling pathway - cell viability counter screen (AID 743221; active = well fitted cell-killing curve with a large enough effect in the repeat runs, not every such curve was filed as active; also: nearly all actives have a fitted effect of over 50% in size; also: potency is read from the fitted curve at half-maximal effect). The gist of the method: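 Cytotoxicity counter screen run in the FXR-bla reporter wells: HEK 293T cells exposed to compound with 50 uM (final) chenodeoxycholic acid for 16 h, 37 C, then viability measured by CellTiter-Glo luminescence after 30 min, room temperature.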

For assay [17], the target named is Peroxisome proliferator-activated receptor gamma (Homo sapiens) (UniProt P37231). Nature of the assay: qHTS assay to identify small molecule agonists of the peroxisome proliferator-activated receptor gamma (PPARg) signaling pathway (AID 743094; active = well fitted activation curve with a large enough effect in the signal ratio in the repeat runs, not every such curve was filed as active; the % refers to the signal ratio). The gist of the method:
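Reporter activation was scored by fluorescence of cleaved LiveBLAzer B/G substrate (1 h, room temperature) in PPARg-bla HEK293H cells previously treated 17 h at 37C with DMSO-dissolved compounds.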

The target in assay [18] is Vitamin D3 receptor (Homo sapiens) (UniProt P11473). The assay can be described thus: qHTS assay to identify small molecule agonists of the vitamin D receptor (VDR) signaling pathway (AID 743222; calls by dose curve). The gist of the method:
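Fluorescence from cleaved LiveBLAzer B/G FRET substrate served as readout. VDR-bla cells had been treated 16 h at 37C with test compounds in DMSO, following a 4 h settling period, and substrate was loaded for 2 h at RT.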

The target is the same in assay [19]. Nature of the assay: qHTS assay to identify small molecule antagonists of the vitamin D receptor (VDR) signaling pathway (AID 743223; active = well fitted inhibition curve with a large enough effect in the signal ratio in the repeat runs, not every such curve was filed as active; the % refers to the signal ratio). In short, it runs like this:
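Antagonist mode: compound added to VDR-bla cells alongside agonist 1alpha,25-dihydroxyvitamin D3 (3 nM final), incubation 16 h at 37C. Read-out is LiveBLAzer FRET fluorescence, 2 h at room temperature.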

“And” between values parts separate entries of the source, which are not always exact repeats. Equal entries are not always repeated. Records with an inconclusive call do not appear. More than one record can exist for a structure, and the calls need not agree. The source made the active and inactive calls. Unless noted, calls follow the shape of the dose curve; as a rule, active = well fitted curve in the direction sought with a large enough effect in the repeat runs; inconclusive = weak or mixed curves; inactive = no such curve, though single readings can be large; an effect the other way counts as inactive or inconclusive.

Aryl hydrocarbon receptor (Homo sapiens), sequence (P35869 whole entry, looked up): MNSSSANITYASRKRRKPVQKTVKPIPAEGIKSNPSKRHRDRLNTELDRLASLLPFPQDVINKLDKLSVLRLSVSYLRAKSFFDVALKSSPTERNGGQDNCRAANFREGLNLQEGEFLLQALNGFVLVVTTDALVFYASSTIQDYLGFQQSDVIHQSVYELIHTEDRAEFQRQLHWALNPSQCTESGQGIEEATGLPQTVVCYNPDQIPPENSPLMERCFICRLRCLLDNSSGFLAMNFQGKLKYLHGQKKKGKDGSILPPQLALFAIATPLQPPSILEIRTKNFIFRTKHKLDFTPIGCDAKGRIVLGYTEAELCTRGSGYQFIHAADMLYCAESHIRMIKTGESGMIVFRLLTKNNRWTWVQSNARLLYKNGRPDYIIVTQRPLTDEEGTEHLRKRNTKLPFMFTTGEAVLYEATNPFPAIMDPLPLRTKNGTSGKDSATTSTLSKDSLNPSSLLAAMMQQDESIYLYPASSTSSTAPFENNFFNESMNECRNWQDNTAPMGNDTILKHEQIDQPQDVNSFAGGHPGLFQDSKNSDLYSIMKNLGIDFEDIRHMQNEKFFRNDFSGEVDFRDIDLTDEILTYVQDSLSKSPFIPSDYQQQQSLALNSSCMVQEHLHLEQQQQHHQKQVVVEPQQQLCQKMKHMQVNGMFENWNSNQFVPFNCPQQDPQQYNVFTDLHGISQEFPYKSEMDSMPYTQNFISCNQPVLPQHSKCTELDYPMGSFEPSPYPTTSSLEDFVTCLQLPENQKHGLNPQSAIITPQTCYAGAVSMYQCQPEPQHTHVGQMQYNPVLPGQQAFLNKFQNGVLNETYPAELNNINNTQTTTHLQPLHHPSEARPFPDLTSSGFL
Vitamin D3 receptor (Homo sapiens), sequence (P11473 whole entry, looked up): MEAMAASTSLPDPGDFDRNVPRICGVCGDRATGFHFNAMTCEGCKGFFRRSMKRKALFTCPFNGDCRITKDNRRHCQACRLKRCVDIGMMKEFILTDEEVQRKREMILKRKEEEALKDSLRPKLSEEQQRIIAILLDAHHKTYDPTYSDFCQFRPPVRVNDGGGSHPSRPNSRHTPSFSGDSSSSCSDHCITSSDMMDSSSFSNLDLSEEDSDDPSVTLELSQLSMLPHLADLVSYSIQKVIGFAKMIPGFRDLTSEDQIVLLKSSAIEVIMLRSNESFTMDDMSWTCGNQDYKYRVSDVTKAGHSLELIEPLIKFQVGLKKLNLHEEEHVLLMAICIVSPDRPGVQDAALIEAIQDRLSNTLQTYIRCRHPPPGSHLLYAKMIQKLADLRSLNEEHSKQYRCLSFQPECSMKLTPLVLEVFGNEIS
Peroxisome proliferator-activated receptor gamma (Homo sapiens), sequence (P37231 whole entry, looked up): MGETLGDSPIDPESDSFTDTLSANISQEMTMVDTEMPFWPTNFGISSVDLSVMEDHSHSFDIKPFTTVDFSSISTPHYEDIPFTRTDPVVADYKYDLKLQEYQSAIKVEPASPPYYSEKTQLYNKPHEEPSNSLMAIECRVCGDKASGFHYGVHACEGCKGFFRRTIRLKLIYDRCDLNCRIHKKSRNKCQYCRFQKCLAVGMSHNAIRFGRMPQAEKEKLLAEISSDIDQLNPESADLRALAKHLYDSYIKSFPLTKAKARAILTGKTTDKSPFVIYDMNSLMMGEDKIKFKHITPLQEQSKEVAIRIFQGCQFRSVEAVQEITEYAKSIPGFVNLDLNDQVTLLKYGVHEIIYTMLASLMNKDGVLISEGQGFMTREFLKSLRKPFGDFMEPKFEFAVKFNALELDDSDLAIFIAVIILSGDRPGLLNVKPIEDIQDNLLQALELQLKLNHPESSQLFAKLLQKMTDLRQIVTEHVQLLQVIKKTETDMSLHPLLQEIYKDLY
Bile acid receptor (Homo sapiens), sequence (Q96RI1 whole entry, looked up): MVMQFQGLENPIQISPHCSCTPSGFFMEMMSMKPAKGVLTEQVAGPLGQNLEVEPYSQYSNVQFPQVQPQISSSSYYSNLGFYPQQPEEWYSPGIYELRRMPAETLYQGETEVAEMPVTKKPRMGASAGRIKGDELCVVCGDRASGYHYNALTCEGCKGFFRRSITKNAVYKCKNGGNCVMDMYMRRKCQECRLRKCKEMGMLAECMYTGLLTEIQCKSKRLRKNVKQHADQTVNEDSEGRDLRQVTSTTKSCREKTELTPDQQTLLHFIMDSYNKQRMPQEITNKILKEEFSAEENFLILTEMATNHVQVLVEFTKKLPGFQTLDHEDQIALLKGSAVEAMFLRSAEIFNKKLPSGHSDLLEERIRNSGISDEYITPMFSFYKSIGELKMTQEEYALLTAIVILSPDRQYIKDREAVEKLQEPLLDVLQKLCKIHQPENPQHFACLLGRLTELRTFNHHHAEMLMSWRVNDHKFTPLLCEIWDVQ

For the compound `C#CCOS(=O)OC1CCCCC1Oc1ccc(C(C)(C)C)cc1` (stereo not given), the Potency was 21.7 µM (active) and 6.86 µM (active) in assay [1]; 43.6 µM (active) in assay [4]; 2.45 µM (active) in assay [5]; 970 nM (active) and 1.72 µM (active) in assay [6]; “inactive and 24.5 µM (active)” in assay [10]. Moreover, the Potency entry in assay [2], in assay [3], in assay [7], in assay [8], in assay [9] and in [11] was “inactive” in each case. Also, the Potency result in assay [12], in assay [13], in [14] and in [16] was “inactive” throughout. Moreover, the call in assay [15] was inactive.

Regarding `CC(C)c1ccc(CO)cc1`, the Potency entry in assay [1], in assay [3], in [17], in assay [5], in assay [6] and in assay [7] was “inactive” each time. For the same compound, the Potency result in assay [8], in assay [9], in assay [10], in [11], in assay [12] and in [16] was “inactive” in each case. In addition, the compound was classed as inactive in assay [18] and in assay [19].

On to `Nc1ccncc1`, for which the Potency entry in assay [1], in [2], in assay [3], in assay [5], in assay [6] and in assay [7] was “inactive” each time. In addition, the Potency entry in assay [8], in [10], in [11], in [13], in assay [14] and in assay [16] was “inactive” in each case. In addition, the compound was called inactive in [18] and in assay [19].

For the compound `Oc1cc(Cl)ccc1Oc1ccc(Cl)cc1Cl`, the Potency entry in assay [1] was “inactive and 22.2 µM (active)”; in assay [2] it was “inactive and 21 µM (active)”; in assay [5], 6.31 µM (active); in assay [7], 27.9 µM (active); in assay [8], 30.7 µM (active) and 29.8 µM (active); in [10], 20 µM (active) and 15 µM (active). Besides, the Potency in assay [12] was 28 µM (active) and inactive; in assay [14], 42.1 µM (active); in assay [16], 56.2 µM (active). Besides, the Potency entry in assay [17], in [11] and in [13] was “inactive” each time. For the same compound, the compound was called inactive in assay [18] and in [19].

For `C[C@]12CCC(=O)C[C@@H]1CC[C@@H]1[C@@H]2CC[C@]2(C)[C@@H](O)CC[C@@H]12`, the Potency entry in assay [1], in assay [2], in assay [3], in assay [5], in [7] and in assay [8] was “inactive” throughout. In addition, the Potency entry in assay [9], in assay [10] and in assay [14] was “inactive” each time. Moreover, the Potency in assay [6] is 27 µM (active).

On to `COc1ccc(C(CN(C)C)C2(O)CCCCC2)cc1` (stereo not given), for which the Potency result in assay [1], in assay [3], in assay [17], in assay [4], in assay [5] and in [6] was “inactive” in each case. The Potency result in [7], in assay [8], in assay [9], in [10], in [11] and in assay [12] was “inactive” each time. Besides, the Potency entry in assay [13], in assay [14] and in [16] was “inactive” each time. Also, the compound was classed as inactive in assay [18] and in assay [19].
